# Several values for one entry are separate records, joined by “and”; a condition that tells them apart may be missing. Identical values can stand only once. Records with an inconclusive call do not appear. Values without a mark were called inactive. Activity calls are given as the source filed them. Calls follow the shape of the dose curve; as a rule, active = well fitted inhibition curve with a large enough effect; inconclusive = small, poorly fitted or top-dose-only effect; inactive = flat fitted curve, though single readings scatter.
# Legend:
# CRL-7250 [1] = test: Cytotoxic Profiling of Annotated Libraries Using Quantitative High-Throughput Screening (AID 1296008); conditions: Five cell lines viability, CellTiter-Glo ATP luminescence, 48-72 h; max response: hits give low values; also: potency is read from the fitted curve at half-maximal effect; as to max response: % is scaled to controls: 0 for no effect and ±100 for the full control effect
# Method in brief: (§1)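 Compounds were pin-transferred onto cells and incubated 48 or 72 hr at 37 degree Celsius, 95% humidity. CellTiter-Glo was added, plates sat 10 min at room temperature, then ATP-coupled luminescence was imaged as the viability read-out.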
# HaCat [2] = test: as above; conditions: Five cell lines viability, CellTiter-Glo ATP luminescence, 48-72 h; max response: hits give low values
# Method in brief: as §1
# KB-3-1 = test: as above; conditions: Five cell lines viability, CellTiter-Glo ATP luminescence, 48-72 h; max response: hits give low values
# Method in brief: as §1
# P94_40 = test: qHTS profiling for inhibitors of Plasmodium falciparum proliferation (AID 504749); also: potency is read from the fitted curve at half-maximal effect; conditions: P. falciparum in erythrocytes, SYBR Green DNA, 72 h; series mostly up to 28.7 µM
# Method in brief: (§2)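 Fluorescence of SYBR Green-bound parasite DNA, read at 485/535 nm, served as the growth measure. Infected erythrocytes were cultured with compound 72 h; artemisinin (0.29 uM) and DMSO wells defined the normalization range.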
# PC15 = test: as above; conditions: P. falciparum in erythrocytes, SYBR Green DNA, 72 h; series mostly up to 28.7 µM
# Method in brief: as §2
# PC49 = test: as above; conditions: P. falciparum in erythrocytes, SYBR Green DNA, 72 h; series mostly up to 28.7 µM
# Method in brief: as §2
# TAB165 = test: as above; conditions: P. falciparum in erythrocytes, SYBR Green DNA, 72 h; series mostly up to 28.7 µM
# Method in brief: as §2
# W2 = test: as above; conditions: P. falciparum in erythrocytes, SYBR Green DNA, 72 h; series mostly up to 28.7 µM
# Method in brief: as §2
# HEK293 = test: Cytotoxic Profiling of Annotated Libraries Using Quantitative High-Throughput Screening (AID 1296008); conditions: Five cell lines viability, CellTiter-Glo ATP luminescence, 48-72 h; max response: hits give low values; also: potency is read from the fitted curve at half-maximal effect; as to max response: % is scaled to controls: 0 for no effect and ±100 for the full control effect
# Method in brief: as §1
# N140 = test: qHTS profiling for inhibitors of Plasmodium falciparum proliferation (AID 504749); also: potency is read from the fitted curve at half-maximal effect; conditions: P. falciparum in erythrocytes, SYBR Green DNA, 72 h; series mostly up to 28.7 µM
# Method in brief: as §2
# P93_24 = test: as above; conditions: P. falciparum in erythrocytes, SYBR Green DNA, 72 h; series mostly up to 28.7 µM
# Method in brief: as §2
# PAD = test: as above; conditions: P. falciparum in erythrocytes, SYBR Green DNA, 72 h; series mostly up to 28.7 µM
# Method in brief: as §2
# PC26 = test: as above; conditions: P. falciparum in erythrocytes, SYBR Green DNA, 72 h; series mostly up to 28.7 µM
# Method in brief: as §2
# SC27B = test: as above; conditions: P. falciparum in erythrocytes, SYBR Green DNA, 72 h; series mostly up to 28.7 µM
# Method in brief: as §2
# TAB109 = test: as above; conditions: P. falciparum in erythrocytes, SYBR Green DNA, 72 h; series mostly up to 28.7 µM
# Method in brief: as §2
# TAB113 = test: as above; conditions: P. falciparum in erythrocytes, SYBR Green DNA, 72 h; series mostly up to 28.7 µM
# Method in brief: as §2
# NIH3T3 = test: Cytotoxic Profiling of Annotated Libraries Using Quantitative High-Throughput Screening (AID 1296008); conditions: Five cell lines viability, CellTiter-Glo ATP luminescence, 48-72 h; max response: hits give low values; also: potency is read from the fitted curve at half-maximal effect; as to max response: % is scaled to controls: 0 for no effect and ±100 for the full control effect
# Method in brief: as §1
# HACAT [3] = test: qHTS assay to identify novel small-molecules to repurpose for Merkel cell carcinoma treatment (AID 1296009); conditions: MCC and control cell lines, CellTiter-Glo viability, 72 h; at 44.8 µM (top of the series) unless noted
# Method in brief: (§3)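 Luminescence from CellTiter-Glo, read 10 min after addition at room temperature, reported viability following a 72 hr, 37 degree celsius treatment with NPC or MIPE compounds in titration; values normalized to plate controls.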
# HEK293T = test: as above; conditions: MCC and control cell lines, CellTiter-Glo viability, 72 h; at 44.8 µM (top of the series)
# Method in brief: as §3
# CRL-7250 [4] = test: as above; conditions: MCC and control cell lines, CellTiter-Glo viability, 72 h; at 44.8 µM (top of the series) unless noted
# Method in brief: as §3
# Also: nearly all actives have a fitted effect of over 60% in size.
structure (smiles),measurement,setting,value
CN1[C@@H]2CC[C@H]1CC(OC(=O)c1cc(Cl)cc(Cl)c1)C2 (stereo partly drawn),max response,CRL-7250 [1],-20.4%
same,max response,HaCat [2],3.49%
same,max response,KB-3-1,-13.9%
CN1C(=O)[C@@H](NC(=O)c2cc3ccccc3[nH]2)N=C(c2ccccc2)c2ccccc21,Potency,P94_40,11.2 µM (active)
same,Potency,PC15,inactive
same,Potency,PC49,inactive
same,Potency,TAB165,10 µM (active)
same,Potency,W2,7.57 µM (active)
same,max response,CRL-7250 [1],-23.4%
same,Potency,HEK293,11.9 µM (active)
same,max response,KB-3-1,1.71%
CN(C)C(=S)SSC(=S)N(C)C,Potency,N140,1.78 µM (active)
same,Potency,P93_24,2.51 µM (active)
same,Potency,P94_40,2 µM (active)
same,Potency,PAD,2 µM (active)
same,Potency,PC15,3.16 µM (active)
same,Potency,PC26,3.79 µM (active)
same,Potency,PC49,11.2 µM (active)
same,Potency,SC27B,6.31 µM (active)
same,Potency,TAB109,1.58 µM (active)
same,Potency,TAB113,3.98 µM (active)
same,Potency,TAB165,2.51 µM (active)
same,Potency,W2,0.849 µM (active)
same,Potency,CRL-7250 [1],0.75 µM (active)
same,Potency,HEK293,0.944 µM (active)
same,max response,KB-3-1,-0.0008%
same,Potency,NIH3T3,0.422 µM (active)
CCOC(=O)C1(c2ccccc2)CCN(CCc2ccc(N)cc2)CC1,max response,CRL-7250 [1],-7.28%
same,max response,HEK293,-24.8%
same,max response,HaCat [2],-21.6%
same,max response,NIH3T3,2.24%
CC(C)=CCN1CC[C@@]2(C)c3cc(O)ccc3C[C@@H]1[C@@H]2C,max response,CRL-7250 [1],-10.3%
same,max response,HaCat [2],-13.3%
same,max response,KB-3-1,-12.1%
same,max response,NIH3T3,-2.79%
CCOC(=O)C(c1c(O)c2ccccc2oc1=O)c1c(O)c2ccccc2oc1=O,max response,CRL-7250 [1],-6.62%
same,outcome,HEK293,inactive
same,outcome,HaCat [2],inactive
same,outcome,NIH3T3,inactive
same,outcome,HACAT [3],inactive
same,outcome,HEK293T,inactive
Cc1nc2ccccc2c(=O)n1-c1ccccc1Cl,max response,CRL-7250 [1],-16.7%
same,max response,HaCat [2],-9.75%
same,max response,KB-3-1,-1.49%
CCCCCCCCCCCC[N+](C)(C)CCOc1ccccc1,Potency,N140,7.94 µM (active)
same,Potency,P93_24,4.47 µM (active)
same,Potency,P94_40,4.47 µM (active)
same,Potency,PAD,7.94 µM (active)
same,Potency,PC15,10 µM (active)
same,Potency,PC26,13.5 µM (active)
same,Potency,PC49,8.91 µM (active)
same,Potency,SC27B,7.08 µM (active)
same,Potency,TAB109,5.01 µM (active)
same,Potency,TAB113,4.47 µM (active)
same,Potency,TAB165,5.62 µM (active)
same,Potency,W2,3.79 µM (active)
same,Potency,CRL-7250 [1],18.8 µM (active)
same,Potency,HEK293,8.41 µM (active)
same,Potency,HaCat [2],16.8 µM (active)
O=C(CBr)Nc1ccc(Cl)cc1C(=O)c1ccccc1F,outcome,CRL-7250 [1],inactive
same,max response,HEK293,-0.335%
same,max response,HaCat [2],3.69%
same,outcome,NIH3T3,inactive
same,outcome,CRL-7250 [4],inactive
CNC(=O)NC(O)C(Cl)(Cl)Cl (stereo not drawn),Potency,N140,inactive
same,Potency,P93_24,inactive
same,Potency,P94_40,inactive
same,Potency,PAD,inactive
same,Potency,PC15,inactive
same,Potency,PC26,inactive
same,Potency,PC49,inactive
same,Potency,SC27B,inactive
same,Potency,TAB109,inactive
same,Potency,TAB113,inactive
same,Potency,TAB165,inactive
same,Potency,W2,inactive
same,max response,CRL-7250 [1],2.85%
same,max response,HEK293,2.62%
same,outcome,HaCat [2],inactive
same,max response,KB-3-1,2.2%
same,max response,NIH3T3,-0.697%
same,outcome,HACAT [3],inactive
COc1cc(CC(C)N)cc2c1OCO2 (stereo not drawn),max response,CRL-7250 [1],-5.81%
same,max response,HaCat [2],1.78%
same,max response,KB-3-1,-6.39%
same,max response,NIH3T3,-6.97%
CC[C@]1(O)CC[C@H]2[C@@H]3CCC4=CCCC[C@@H]4[C@H]3CC[C@@]21C,Potency,P94_40,11.2 µM (active)
same,Potency,PC15,inactive
same,Potency,PC26,inactive
same,Potency,PC49,inactive
same,Potency,TAB109,inactive
same,max response,CRL-7250 [1],-110%
same,max response,HEK293,-119%
CCO[C@H]1O[C@@H]2OC3(C)CC[C@H]4[C@H](C)CC[C@@H]([C@H]1C)[C@@]24OO3,max response,CRL-7250 [1],3.38%
same,Potency,HEK293,5.96 µM (active)
same,max response,HaCat [2],-19.4%
same,max response,NIH3T3,0.769%
C1CN2CCC1CC2,max response,CRL-7250 [1],-5.27%
same,max response,HEK293,1.2%
same,outcome,HaCat [2],inactive
same,outcome,NIH3T3,inactive
same,outcome,HACAT [3],inactive
CCC1(c2cnc[nH]2)Cc2ccccc2C1,max response,CRL-7250 [1],-7.94%
same,max response,HEK293,-9.84%
same,max response,KB-3-1,-12.7% and -2.33%
same,outcome,NIH3T3,inactive
CCCC(C)C1(CC)C(=O)N=C(S)NC1=O (stereo not drawn),max response,CRL-7250 [1],-2.8%
same,outcome,HEK293,inactive
same,max response,HaCat [2],-26.2%
same,max response,NIH3T3,-2.94%
same,outcome,HEK293T,inactive
CC(C)NCC(O)c1ccc(N)c(C#N)c1 (stereo not drawn),Potency,N140,inactive
same,Potency,P93_24,inactive
same,Potency,P94_40,inactive
same,Potency,PAD,inactive
same,Potency,PC15,inactive
same,Potency,PC49,inactive
same,Potency,SC27B,inactive
same,Potency,TAB109,inactive
same,Potency,TAB113,inactive
same,Potency,TAB165,inactive
same,Potency,W2,inactive
same,max response,CRL-7250 [1],3.52%
same,outcome,HEK293,inactive
same,max response,HaCat [2],-0.104%
same,max response,KB-3-1,-10.3%
same,max response,NIH3T3,2.77%
same,outcome,HEK293T,inactive
CCN(Cc1ccc(Cl)nc1)/C(=C/[N+](=O)[O-])NC,Potency,N140,inactive
same,Potency,P93_24,inactive
same,Potency,P94_40,inactive
same,Potency,PAD,inactive
same,Potency,PC15,inactive
same,Potency,PC26,inactive
same,Potency,PC49,inactive
same,Potency,SC27B,inactive
same,Potency,TAB109,inactive
same,Potency,TAB113,inactive
same,Potency,TAB165,inactive
same,max response,CRL-7250 [1],-14.2%
same,outcome,HEK293,inactive
same,outcome,HaCat [2],inactive
same,max response,NIH3T3,3.9%
same,outcome,HACAT [3],inactive
same,outcome,HEK293T,inactive
COc1cc(CC#N)cc(OC)c1OC,max response,CRL-7250 [1],-2.26%
same,max response,HEK293,-3.74%
same,outcome,HaCat [2],inactive
same,max response,NIH3T3,-3.69%
same,outcome,HACAT [3],inactive
c1cc2c(c(N3CCNCC3)c1)OCCO2,Potency,N140,inactive
same,Potency,P93_24,inactive
same,Potency,P94_40,inactive
same,Potency,PAD,inactive
same,Potency,PC15,inactive
same,Potency,PC26,inactive
same,Potency,PC49,inactive
same,Potency,SC27B,inactive
same,Potency,TAB109,inactive
same,Potency,TAB113,inactive
same,Potency,TAB165,inactive
same,Potency,W2,inactive
same,max response,CRL-7250 [1],-0.883%
same,max response,HEK293,-10.2%
same,outcome,HaCat [2],inactive
same,max response,KB-3-1,-5.14%
same,max response,NIH3T3,1.17%
same,outcome,HACAT [3],inactive
